Experimental data taken from PubChem BioAssay (NCI).
This is part of a sample that, as a whole, favours compounds with a hit. Of some 83,000 tested, about 20% had one in any assay.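 Negative percent growth values reflect cell death: -40 means 40% of the cells present at the start died, and -100 means all died.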

Key:
Assay in all cases: NCI-60 one-dose screen, 48 h (100 = growth as untreated, 0 = no growth, -100 = all killed)
Details in all cases: 10 µM unless noted; active = growth percent below 10; inactive = the rest
NCI-H23 lung = test system: NCI-H23 lung
NCI-H226 lung = test system: NCI-H226 lung
NCI-H322M lung = test system: NCI-H322M lung
HOP-62 NSCLC = test system: HOP-62 NSCLC
NCI-H460 lung = test system: NCI-H460 lung
NCI-H522 lung = test system: NCI-H522 lung
A549/ATCC NSCLC = test system: A549/ATCC NSCLC
786-0 renal = test system: 786-0 renal
COLO 205 colon = test system: COLO 205 colon
DU-145 prostate = test system: DU-145 prostate
K-562 leukemia = test system: K-562 leukemia
MALME-3M melanoma = test system: MALME-3M melanoma
MDA-MB-231 breast = test system: MDA-MB-231 breast
RXF 393 renal = test system: RXF 393 renal
SF-268 CNS = test system: SF-268 CNS
SF-295 CNS = test system: SF-295 CNS
SF-539 CNS = test system: SF-539 CNS
UACC-257 melanoma = test system: UACC-257 melanoma
M14 melanoma = test system: M14 melanoma
HCT-15 colon = test system: HCT-15 colon

Measured: growth

[O-]/[N+](=C\C=C\c1ccccc1)c1ccccc1
inactive: NCI-H23 lung 103% | NCI-H226 lung 97.8% | NCI-H322M lung 113% | HOP-62 NSCLC 116% | NCI-H460 lung 107% | NCI-H522 lung 102% | A549/ATCC NSCLC 144% | 786-0 renal 101% | COLO 205 colon 141% | DU-145 prostate 111% | K-562 leukemia 98.1% | MALME-3M melanoma 158% | MDA-MB-231 breast 102% | RXF 393 renal 405% | SF-268 CNS 101% | SF-295 CNS 102% | SF-539 CNS 103% | UACC-257 melanoma 127% | M14 melanoma 115% | HCT-15 colon 104%

Cc1ccsc1/C=C/C1=NCCCN1C
inactive: NCI-H23 lung 97% | NCI-H226 lung 100% | NCI-H322M lung 102% | HOP-62 NSCLC 100% | NCI-H460 lung 116% | NCI-H522 lung 91% | A549/ATCC NSCLC 99.7% | 786-0 renal 92.5% | COLO 205 colon 101% | DU-145 prostate 112% | K-562 leukemia 101% | MALME-3M melanoma 97% | MDA-MB-231 breast 99.3% | RXF 393 renal 113% | SF-268 CNS 111% | SF-295 CNS 95.6% | SF-539 CNS 119% | UACC-257 melanoma 110% | M14 melanoma 100% | HCT-15 colon 109%

CCCCCCCCSc1ncnc2c1ncn2CO
inactive: NCI-H23 lung 50.8% | NCI-H226 lung 58.5% | NCI-H322M lung 140% | HOP-62 NSCLC 82.7% | NCI-H460 lung 86.6% | NCI-H522 lung 66.4% | A549/ATCC NSCLC 102% | 786-0 renal 85.5% | COLO 205 colon 104% | DU-145 prostate 90.9% | K-562 leukemia 73.7% | MALME-3M melanoma 118% | MDA-MB-231 breast 98.2% | RXF 393 renal 55.2% | SF-268 CNS 97.6% | SF-295 CNS 67.7% | SF-539 CNS 86.3% | UACC-257 melanoma 81.6% | M14 melanoma 97.7% | HCT-15 colon 97.1%

O=C1NCN(CCO)CN1
inactive: NCI-H23 lung 98.6% | NCI-H226 lung 105% | NCI-H322M lung 94.2% | HOP-62 NSCLC 85.1% | NCI-H460 lung 105% | NCI-H522 lung 103% | A549/ATCC NSCLC 101% | 786-0 renal 90.4% | COLO 205 colon 120% | DU-145 prostate 117% | K-562 leukemia 111% | MALME-3M melanoma 92.6% | MDA-MB-231 breast 125% | RXF 393 renal 107% | SF-268 CNS 108% | SF-295 CNS 113% | SF-539 CNS 93.3% | UACC-257 melanoma 96.7% | M14 melanoma 96.7% | HCT-15 colon 109%

COc1cc(C2C=C(c3ccc(C)cc3)Nc3nc(SC)[nH]c(=O)c32)ccc1Oc1ccnc2cc(Cl)ccc12 (stereo not given)
inactive: NCI-H23 lung 80.7% | NCI-H226 lung 79.7% | NCI-H322M lung 84% | HOP-62 NSCLC 113% | NCI-H460 lung 70.2% | NCI-H522 lung 75% | A549/ATCC NSCLC 63.1% | 786-0 renal 85.1% | COLO 205 colon 101% | DU-145 prostate 64.5% | K-562 leukemia 75.6% | MALME-3M melanoma 80.1% | MDA-MB-231 breast 73.6% | RXF 393 renal 83.4% | SF-268 CNS 59.6% | SF-295 CNS 70.1% | SF-539 CNS 100% | UACC-257 melanoma 62.7% | M14 melanoma 85.1% | HCT-15 colon 64%

O=C(CN1CCCCC1)Sc1nnc2sc3ccccc3n12
inactive: NCI-H23 lung 93.1% | NCI-H226 lung 84.9% | NCI-H322M lung 111% | HOP-62 NSCLC 89.9% | NCI-H460 lung 103% | NCI-H522 lung 99.5% | A549/ATCC NSCLC 109% | 786-0 renal 106% | COLO 205 colon 121% | DU-145 prostate 112% | K-562 leukemia 99.6% | MALME-3M melanoma 97.5% | MDA-MB-231 breast 97.4% | RXF 393 renal 108% | SF-268 CNS 102% | SF-295 CNS 110% | SF-539 CNS 101% | UACC-257 melanoma 102% | M14 melanoma 98% | HCT-15 colon 112%

CCCCCCCCCCC[C@@H](C[C@H]1OC(=O)[C@H]1CCCCCC)OC(=O)[C@@H](CC(C)C)NC=O
inactive: NCI-H23 lung 70.1% | NCI-H226 lung 72.6% | NCI-H322M lung 94.2% | HOP-62 NSCLC 72.3% | NCI-H460 lung 42.9% | NCI-H522 lung 59.9% | A549/ATCC NSCLC 83.6% | 786-0 renal 44.8% | COLO 205 colon 81% | DU-145 prostate 92.2% | K-562 leukemia 45.2% | MALME-3M melanoma 89.4% | MDA-MB-231 breast 60.9% | RXF 393 renal 44.1% | SF-268 CNS 65.2% | SF-295 CNS 24.7% | SF-539 CNS 63.1% | UACC-257 melanoma 99.6% | M14 melanoma 62.6% | HCT-15 colon 34.8%

CCOC(=O)c1c2c(c(C)n1Cc1ccc(OC)cc1)-c1nc(N)ncc1CC2
inactive: NCI-H23 lung 125% | NCI-H226 lung 92.2% | NCI-H322M lung 113% | HOP-62 NSCLC 83.5% | NCI-H460 lung 111% | NCI-H522 lung 114% | A549/ATCC NSCLC 110% | 786-0 renal 98.5% | COLO 205 colon 116% | DU-145 prostate 116% | K-562 leukemia 88.8% | MALME-3M melanoma 132% | MDA-MB-231 breast 97.2% | RXF 393 renal 116% | SF-268 CNS 110% | SF-295 CNS 104% | SF-539 CNS 112% | UACC-257 melanoma 121% | M14 melanoma 106% | HCT-15 colon 113%
